# Hit rate of the full screen: of about 310,000 compounds, about 14,000 (4.5%) showed an effect of 50% or more. The effect is printed as a negative number. For the sample, strong results were picked, then their nearest neighbours and some compounds at random.
# Molecular target: human ether-à-go-go-related gene (hERG) potassium channel (human, UniProt Q12809)
# Test: primary screen, population patch clamp on CHO cells stably expressing hERG; higher = less effect of the substance
# 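Further: peak tail current of the secondary pulse compared with the same well before compound.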
# human ether-à-go-go-related gene (hERG) potassium channel, sequence (Q12809 whole entry, looked up): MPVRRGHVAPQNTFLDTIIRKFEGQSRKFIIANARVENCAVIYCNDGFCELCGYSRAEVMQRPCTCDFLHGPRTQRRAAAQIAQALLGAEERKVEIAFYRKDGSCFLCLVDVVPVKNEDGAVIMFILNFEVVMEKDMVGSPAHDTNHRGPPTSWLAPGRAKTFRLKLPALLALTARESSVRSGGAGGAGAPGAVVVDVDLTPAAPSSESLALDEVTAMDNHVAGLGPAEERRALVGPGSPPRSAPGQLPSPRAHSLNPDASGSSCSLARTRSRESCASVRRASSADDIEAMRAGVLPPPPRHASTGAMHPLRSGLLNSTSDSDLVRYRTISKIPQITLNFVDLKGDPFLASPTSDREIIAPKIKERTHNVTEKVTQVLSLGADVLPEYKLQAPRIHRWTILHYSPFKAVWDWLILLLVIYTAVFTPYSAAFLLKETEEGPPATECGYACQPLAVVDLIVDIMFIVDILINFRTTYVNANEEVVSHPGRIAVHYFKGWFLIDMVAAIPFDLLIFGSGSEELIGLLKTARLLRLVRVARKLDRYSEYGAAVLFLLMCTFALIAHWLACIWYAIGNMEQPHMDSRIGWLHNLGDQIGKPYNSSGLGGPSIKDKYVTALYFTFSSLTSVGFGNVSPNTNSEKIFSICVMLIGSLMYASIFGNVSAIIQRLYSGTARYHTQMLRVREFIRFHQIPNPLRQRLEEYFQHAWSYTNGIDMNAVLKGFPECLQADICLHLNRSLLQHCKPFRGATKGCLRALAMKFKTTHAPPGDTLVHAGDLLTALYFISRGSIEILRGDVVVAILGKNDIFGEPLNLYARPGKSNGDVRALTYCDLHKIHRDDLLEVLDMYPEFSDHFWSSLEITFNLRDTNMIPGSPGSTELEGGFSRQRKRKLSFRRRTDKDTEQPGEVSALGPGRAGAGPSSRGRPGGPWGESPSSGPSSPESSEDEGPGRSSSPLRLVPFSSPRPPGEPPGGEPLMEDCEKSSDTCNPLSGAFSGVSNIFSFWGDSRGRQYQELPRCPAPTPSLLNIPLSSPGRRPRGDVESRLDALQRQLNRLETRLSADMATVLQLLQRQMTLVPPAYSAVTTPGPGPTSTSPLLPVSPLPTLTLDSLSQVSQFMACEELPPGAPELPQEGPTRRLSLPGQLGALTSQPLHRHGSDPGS
row,SMILES,"hERG current change (%, negative = inhibition) at 10uM [%]"
1,COc1ccc(S(=O)(=O)NCC(=O)N(CC(=O)NCc2ccco2)Cc2ccccc2)cc1,-10.6
2,O=C(NC12CC3CC(CC(C3)C1)C2)c1cccc(OC(F)F)c1,-55.2
3,O=C(O)CCCCCNC(=O)c1ccccc1,8.89
4,COc1cccc2cc(C(C)=O)oc12,15.5
5,CCOc1ccc2nc(N3CCC(C(=O)N4CCN(c5ncccn5)CC4)CC3)sc2c1,-13.4
6,COc1cccc(N2CCN(C3CC(=O)N(c4cccc(Cl)c4)C3=O)CC2)c1 (stereo not shown),-14.4
7,NNc1nnnc2c1sc1nc(N3CCOCC3)c3c(c12)CCCC3,5.3
8,Cc1ccc(-n2nnnc2SCC(=O)Nc2ccc(N3CCN(C)CC3)cc2)c(C)c1,-21
9,O=C1OC2(CCCCC2)OC(=O)C1=CNc1nccs1,3.3
10,COc1ccc(N2CCN(CC(=O)Nc3c(C)cc(C)cc3C)CC2)cc1,0.738
11,CCC1=C2CC[C@H]3C(=O)N(CC)C(=O)[C@H]3[C@H]2[C@@]2(Cc3ccccc3)C(=NCCOC)OC(=O)N2C1=O,10
12,COc1ccc(Cl)cc1NC(=O)C1CC(=O)N(c2ccc(F)cc2)C1 (stereo not shown),4.41
13,CC(NC(=O)Cn1ccsc1=N)C12CC3CC(CC(C3)C1)C2.Cl (stereo not shown),-34.4
14,c1ccc2oc(-c3[nH]ncc3CN3CCC(N4CCSCC4)CC3)cc2c1,-61.9
15,CCCCN(CCO)CCCC,14
16,CC[C@@]1(O)C(=O)OCc2c1cc1n(c2=O)Cc2cc3c(CN(C)C)c(O)ccc3nc2-1.Cl,13.6
17,CC1CN(C(=O)CN2C(=O)NC3(CCCC3)C2=O)C(=Nc2cccc(S(=O)(=O)N(C)C)c2)S1 (stereo not shown),-32
18,C=C[C@]1(C)C=C2CCC3[C@](C)(CCC[C@@]3(C)C(=O)O)C2CC1 (stereo partly shown),13.3
19,O=C(O)c1ccccc1CSc1nnnn1-c1ccccc1,12.6
20,CCOc1cc(CN2CCc3c([nH]c4ccccc34)C2)ccc1OC,-19

row,SMILES,"hERG current change (%, negative = inhibition) at 10uM [%]"
1,Cc1cccc(Cn2c(N3CCN(C)CC3)nc3c2c(=O)[nH]c(=O)n3C)c1,-50.7
2,COC(=O)c1ccc(CSc2nnc(NC(C)C)s2)o1,29.8
3,O=C(O)C(=O)O.c1ccc(OCCN2CCOCC2)cc1,12
4,COc1ccccc1C(=O)Nc1ccnn1C1CCN(C)CC1,-32.7
5,CC1Sc2ccc(S(=O)(=O)NCCc3ccccc3)cc2NC1=O (stereo not shown),12.5
6,CCn1c2ccccc2c2cc(CNCc3ccc(OC)cc3OC)ccc21.O=C(O)C(=O)O,-76.2
7,COc1cccc(CNC(=O)c2ccc(CS(=O)(=O)Cc3ccc(C)cc3)o2)c1,-12.8
8,COc1cccc(-c2cc(C(=O)N/N=C/c3ccco3)c3ccccc3n2)c1,-2.76
9,CC(C)c1csc(CN2CCN(CCc3ccccc3)C(CCO)C2)n1 (stereo not shown),-76
10,CCC1CCc2sc(C(=O)NCC(c3ccccc3OC)N3CCCC3)cc2C1 (stereo not shown),-63.6
11,O=C(Nc1ccccn1)C1CCN(C(=O)c2ccc(F)cc2)CC1,3.81
12,COc1cccc(C(=O)N2CCN(CCCc3ccccc3)CC2)c1OC.O=C(O)C(=O)O,-46.7
13,CC(=O)Nc1ccc2nc(NC(=O)C(Cl)(Cl)Cl)sc2c1,31.1
14,CCCc1ccc(OCc2ccc(C(=O)N3CCN(c4ccccn4)CC3)o2)c(OC)c1,-56.5
15,COc1ccccc1CCNC(=O)CN1C(=O)NC2(CCCC2)C1=O,-9.26
16,CCOc1ccc(C(=O)OCCN(CC)CC)cc1.Cl,-44.8
17,CCOc1ccccc1C(=O)N1CCN(C(c2ccccc2)c2ccccc2)CC1,0.314
18,COc1ccc(C)cc1S(=O)(=O)N(CC(=O)N1CCOCC1)c1cc(C)cc(C)c1,-77.4
19,Cc1ccc(N(CC(O)CN2CCCCC2)S(=O)(=O)c2ccccc2[N+](=O)[O-])cc1 (stereo not shown),-70.9
20,O=C(COc1ccc(C(=O)NCc2cccnc2)cc1)Nc1cccc(C(F)(F)F)c1,-60.6

row,SMILES,"hERG current change (%, negative = inhibition) at 10uM [%]"
1,CCc1ccc2nc(NC(=O)Cn3cnc4ccccc4c3=O)sc2c1,9.75
2,O=C(NCCc1ccccc1)C1(S(=O)(=O)c2ccc(Cl)cc2)CC1,6.29
3,Cc1cccn2c(=O)c(/C=C(\C#N)S(=O)(=O)c3ccccc3)c(N3CCN(c4ccccc4)CC3)nc12,9.12
4,Nc1nc(COC(=O)C2CCN(C(=O)c3ccc(Cl)cc3)CC2)nc(Nc2ccccc2)n1,-67.8
5,Cc1c(N/C(=N/S(=O)(=O)c2ccc(Cl)cc2)c2ccccc2)c(=O)n(-c2ccccc2)n1C,-20.6
6,O=C(Nc1ccc(Br)cc1)NC1CCCCCCC1,2.29
7,O=C(NC(=S)N1CCOCC1)c1ccc(F)cc1,24.4
8,O=C(c1cn(Cc2ccccc2)nc1-c1cccnc1)N1CCN(Cc2c(F)cccc2Cl)CC1,-4.33
9,O=S1(=O)c2cccc3cccc(c23)N1Cc1ccc(-c2nnco2)cc1,7.2
10,CCC1CCc2sc(C(=O)NCc3ccccn3)cc2C1 (stereo not shown),-3.79
11,CCOC(=O)N1CCN(CC(=O)Nc2ccc(F)c(F)c2)CC1,-62.4
12,O=C(Nc1ccccc1N1CCCC1)c1cccnc1Cl,4.72
13,CCC1CCCCN1CC(=O)Nc1cc(C)nn1-c1nc(C)cc(C)n1 (stereo not shown),-58.8
14,COc1cc(NC(=O)CSc2nc(=O)n(CCN3CCOCC3)c3c2CCC3)cc(OC)c1,-41.9
15,O=C(NCc1cccnc1)Nc1ccc(F)cc1F,-4.58
16,CC(C)(C)NC(=O)CN(Cc1cccs1)C(=O)C1COc2ccccc2O1 (stereo not shown),-14.7
17,Nn1c(SCc2cccc(F)c2)nnc1-c1ccncc1,-4.03
18,COC(=O)c1ccc(-c2noc(CN(C)CC3CCCCO3)n2)cc1 (stereo not shown),11.3

# Source: PMC4336329 (PLoS ONE, 2015)
